Test systems include T-47D breast; BT-549 breast; MDA-MB-435 melanoma; SW-620 colon; MCF7 breast; HCT-116 colon; HCC-2998 colon; KM12 colon.
What all share (assay): NCI-60 one-dose screen, 48 h (100 = growth as untreated, 0 = no growth, -100 = all killed)
What all share (settings): 10 µM unless noted

Molecules are shown by their SMILES. This is part of a sample that, as a whole, favours compounds with a hit. Of some 83,000 tested, about 20% had one in any assay.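 96-well plates, one dose, 48 hours. Percent growth reported; active if below 10.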 A number with no mark means an inactive call. Activity calls are given as the source filed them.

As for `Cc1ccc(-c2cc(-c3ccc(C)cc3)nc(N3CCN(CCNc4ccnc5cc(Cl)ccc45)CC3)n2)cc1`, the growth with T-47D breast was 71.8%; with BT-549 breast, 67.6%; with MDA-MB-435 melanoma, 23.3%; in the assay on SW-620 colon, -29.1% (active); in the assay with MCF7 breast it was 15.5%; in the assay with HCT-116 colon it was -3.1% (active). Further, the growth was 16.6% in the assay with HCC-2998 colon and 31.9% in the assay on KM12 colon.

In the case of `CC(=O)OC[C@]12CC[C@@H]([C@@H](C)C(N)=O)[C@@H]1[C@H]1CC[C@@H]3[C@@]4(C)CC[C@H](OC(C)=O)C(C)(C)[C@@H]4CC[C@@]3(C)[C@]1(C)CC2`, the growth with T-47D breast is -8.82% [100 µM] (active); in the assay with BT-549 breast, -55.1% [100 µM] (active); in the assay on MDA-MB-435 melanoma, -63.8% [100 µM] (active); in the assay with SW-620 colon it was -55.1% [100 µM] (active); with MCF7 breast it was -45.6% [100 µM] (active); in the assay with HCT-116 colon, -84.2% [100 µM] (active). In addition, the growth in the assay on HCC-2998 colon was -68.1% [100 µM] (active); in the assay with KM12 colon, -62.1% [100 µM] (active).

With `CCN1c2ccccc2C(Cl)(c2ccc(N(C)C)cc2)c2ccccc21`, the growth with T-47D breast is 54.9%; with BT-549 breast it was 62.1%; in the assay on MDA-MB-435 melanoma, 23.3%; in the assay with SW-620 colon, 12.2%; in the assay on MCF7 breast, 76.2%; in the assay with HCT-116 colon, 17.5%. Moreover, the growth in the assay on HCC-2998 colon is 78%; with KM12 colon, 21.9%.

For the molecule `Cn1cc(-c2nnc(-c3cn(C)c4ncccc34)s2)c2ccccc21`, the growth is 47.9% in the assay with T-47D breast; 68.3% in the assay on BT-549 breast; 9.15% (active) in the assay on MDA-MB-435 melanoma; 61.6% in the assay with SW-620 colon; 58.6% in the assay on MCF7 breast; 76.6% in the assay with HCT-116 colon. The figures for the growth with HCC-2998 colon and in the assay with KM12 colon were 82.6% and 25.4%, respectively.

As to `C=C(C)[C@@H]1CC[C@]2(COCCC#N)CC[C@]3(C)[C@H](CC[C@@H]4[C@@](C)(CCCNCCC#N)[C@H](C(=C)C)CC[C@]43C)[C@@H]12`, the growth in the assay with T-47D breast was 23.4% [100 µM]; with BT-549 breast it was 41% [100 µM]; in the assay on MDA-MB-435 melanoma, 1.59% [100 µM] (active); in the assay on SW-620 colon, -38.3% [100 µM] (active); in the assay on MCF7 breast, 9.79% [100 µM] (active); in the assay on HCT-116 colon, -53.8% [100 µM] (active). In addition, the growth with HCC-2998 colon is 12.9% [100 µM]; with KM12 colon it was 27.4% [100 µM].

As to `Cc1ccc(C2=C/C(=C/c3ccc(Br)cc3)C(=O)N2CCc2ccc(S(N)(=O)=O)cc2)cc1`, the growth with T-47D breast is 75.9%; in the assay on BT-549 breast, 98.1%; in the assay on MDA-MB-435 melanoma, 101%; in the assay with SW-620 colon, 103%; in the assay on MCF7 breast, 88.5%; with HCT-116 colon, 95.2%. The growth in the assay with HCC-2998 colon was 105%; with KM12 colon it was 100%.

Regarding `O=C1NC(=O)c2cc([N+](=O)[O-])cc3cccc1c23`, the growth with T-47D breast is 96.1%; with BT-549 breast, 96%; with MDA-MB-435 melanoma, 100%; in the assay with SW-620 colon, 98.2%; in the assay on MCF7 breast, 90%; in the assay with HCT-116 colon, 107%. In addition, the growth in the assay with HCC-2998 colon is 107%; in the assay on KM12 colon, 105%.

Take `O=C(Nc1ccc(C(=O)/C=C/c2ccc(N3CCOCC3)cc2)cc1)Nc1ccc([N+](=O)[O-])cc1`: the growth in the assay on T-47D breast was 72.8%; in the assay on BT-549 breast, 108%; in the assay with MDA-MB-435 melanoma, 96%; in the assay on SW-620 colon, 99.7%; in the assay on MCF7 breast it was 76.3%; in the assay on HCT-116 colon it was 97.3%. Besides, the growth in the assay on HCC-2998 colon is 109%; in the assay on KM12 colon, 89.4%.

Turning to `COc1ccc(OC)c(NC=O)c1`, the growth with T-47D breast is 101%; in the assay on BT-549 breast, 109%; with MDA-MB-435 melanoma it was 104%; with SW-620 colon, 105%; in the assay on MCF7 breast, 96.4%; with HCT-116 colon it was 101%. Moreover, the figures for the growth in the assay on HCC-2998 colon and with KM12 colon were 103% and 109%, respectively.

For `Fc1cc2[nH]ncc2c2c3c(c(-c4cn[nH]c4C(F)(F)F)nc12)C1CCC3C1` (configuration not stated), the growth is 3.94% (active) in the assay with T-47D breast; -60.7% (active) in the assay on BT-549 breast; 22.8% in the assay on MDA-MB-435 melanoma; 2.37% (active) in the assay with SW-620 colon; 2.59% (active) with MCF7 breast; 1.87% (active) in the assay on HCT-116 colon. Further, the growth with HCC-2998 colon is 14.7%; in the assay on KM12 colon, 7.9% (active).

Consider `CCCCCCCCCCCCCCCCCCNC(=S)N/N=C/c1ccc(OC)c(OC)c1`, for which the growth in the assay with T-47D breast was 95.8%; in the assay on BT-549 breast, 79.9%; in the assay on MDA-MB-435 melanoma, 97.4%; in the assay on SW-620 colon, 99.2%; in the assay with MCF7 breast it was 96.8%; in the assay on HCT-116 colon it was 96.9%. Further, the growth in the assay with HCC-2998 colon was 101%; in the assay with KM12 colon, 97.1%.

Regarding `c1ccc(-c2nnc(-c3c[nH]c4ncccc34)s2)cc1`, the growth in the assay on T-47D breast is 40.5%; in the assay on BT-549 breast, 95.3%; in the assay on MDA-MB-435 melanoma it was 94.8%; with SW-620 colon it was 104%; in the assay on MCF7 breast, 54.1%; in the assay with HCT-116 colon, 91%. The growth was 111% with HCC-2998 colon and 93.2% with KM12 colon.

In the case of `CCCCCN(CCCCC)CCCCCCCCN1CCCc2ccccc21`, the growth in the assay with T-47D breast is 108%; in the assay on BT-549 breast, 88.6%; in the assay on MDA-MB-435 melanoma, 87.9%; in the assay with SW-620 colon it was 82.8%; in the assay with MCF7 breast, 101%; with HCT-116 colon, 64.8%. Besides, the growth in the assay with HCC-2998 colon is 74.8%; with KM12 colon, 73.4%.

As to `O=C1/C(=C\c2cccn2Cc2ccccc2)c2ccccc2N1c1c(Cl)cccc1Cl`, the growth is -35.7% (active) with T-47D breast; 81% in the assay on BT-549 breast; 91% in the assay on MDA-MB-435 melanoma; 85.7% in the assay on SW-620 colon; 6.23% (active) with MCF7 breast; 27.1% in the assay on HCT-116 colon. The results for the growth in the assay with HCC-2998 colon and in the assay with KM12 colon were 22.1% and 4.07% (active), respectively.

(Values after PubChem BioAssay (NCI).)
